Results published in PubChem BioAssay (NCI).
About 79,000 compounds went through this panel and 15% of them were active in at least one assay; those are over-represented in the sample as a whole. A number with no mark means an inactive call. Activity calls are given as the source filed them. No stated cut-off is given here; in the data, active means growth inhibition above about 70%; inactive means the rest.

Key:
[1] = NCI Yeast Anticancer Drug Screen. Data for the rad50 strain (AID 155);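 further: 0% = growth of vehicle-only cultures of the same strain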; settings: S. cerevisiae rad50 strain growth inhibition, active compounds read high
How it was run: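 Compounds were tested on a yeast strain with an engineered DNA damage repair alteration; the reported value is growth inhibition normalised to vehicle treatment.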

[2] = NCI Yeast Anticancer Drug Screen. Data for the mec2-1 strain (AID 157); settings: S. cerevisiae mec2-1 strain, active compounds read high
How it was run: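 Vehicle-treated cultures served as reference for growth inhibition of compound-exposed mec2-1 yeast.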

[3] = NCI Yeast Anticancer Drug Screen. Data for the sgs1 mgt1 strain (AID 161);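 further: 0% = growth of cultures given vehicle only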; settings: S. cerevisiae sgs1 mgt1 strain, active compounds read high
How it was run: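 Genetically altered yeast, compound exposure, growth inhibition relative to vehicle.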

[4] = NCI Yeast Anticancer Drug Screen. Data for the cln2 rad14 strain (AID 165);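 further: 0% = growth equal to vehicle treated cultures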; settings: S. cerevisiae cln2 rad14 strain, active compounds read high
How it was run: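 Each compound was tested on cln2 rad14 yeast. Inhibition of growth was calculated against vehicle-exposed controls.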

[5] = NCI Yeast Anticancer Drug Screen. Data for the bub3 strain (AID 167); settings: S. cerevisiae bub3 mutant strain, active compounds read high
How it was run: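 Growth of a checkpoint-deficient yeast mutant is measured after compound exposure. Values represent inhibition relative to vehicle.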

[6] = NCI Yeast Anticancer Drug Screen. Data for the mlh1 rad18 strain (AID 175); settings: S. cerevisiae mlh1 rad18 strain growth inhibition, active compounds read high
How it was run: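 Vehicle-treated cultures served as the reference for growth inhibition in a yeast strain carrying DNA damage repair alterations exposed to each compound.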

[7] = at 5.0 µM (retest, dose inferred, filed as 0.5)
[8] = at 50.0 µM (retest, dose inferred, filed as 5.0)

Compound	growth inhibition [1, 7]	growth inhibition [1, 8]	growth inhibition ([1]; at 50.0 µM)	growth inhibition [2, 7]	growth inhibition [2, 8]	growth inhibition ([2]; at 50.0 µM)	growth inhibition [3, 7]	growth inhibition [3, 8]	growth inhibition ([3]; at 50.0 µM)	growth inhibition [4, 7]	growth inhibition [4, 8]	growth inhibition ([4]; at 50.0 µM)	growth inhibition [5, 7]	growth inhibition [5, 8]	growth inhibition ([5]; at 50.0 µM)	growth inhibition [6, 7]	growth inhibition [6, 8]	growth inhibition ([6]; at 50.0 µM)
C=C(Br)COc1ccc2c(C)cc(=O)oc2c1	38%	39%	67.5%	35%	32%	25.7%	42%	47%	75.2% (active)	38%	32%	36%	45%	43%	68.8%	49%	51%	49.8%
Oc1ccc(Cl)cc1Cc1cc(Cl)cc(Cc2cc(Cl)ccc2O)c1O	-1%	97% (active)	96% (active)	1%	98% (active)	97.3% (active)	4%	98% (active)	97.5% (active)	-12%	95% (active)	96.5% (active)	-17%	98% (active)	96.7% (active)	14%	97% (active)	95.8% (active)
CCOC(=O)/C(=C\c1cccc(OC)c1)C(C)=O	-5%	90% (active)	90.2% (active)	-5%	96% (active)	91.7% (active)	-11%	93% (active)	90% (active)	-14%	86% (active)	84.3% (active)	23%	95% (active)	88.3% (active)	-16%	95% (active)	88.3% (active)
COc1ccc(N)c([N+](=O)[O-])c1	-5%	13%	41.8%	1%	23%	58%	-2%	12%	69.5%	-1%	10%	39%	2%	30%	48.9%	-4%	31%	27.9%
Cc1cc(N=Nc2ccccc2)ccc1O	-13%	99% (active)	99.4% (active)	-11%	100% (active)	99.5% (active)	-2%	100% (active)	99.5% (active)	-31%	99% (active)	99.3% (active)	6%	99% (active)	99.3% (active)	-8%	99% (active)	99.3% (active)
ClCc1ccc(OCc2ccccc2)c(OCc2ccccc2)c1	4%	51%	79% (active)	2%	67%	62.3%	4%	87% (active)	89.2% (active)	0%	48%	82.3% (active)	6%	77% (active)	87.2% (active)	17%	87% (active)	94.2% (active)
CCOc1ccc2c(c1)CCC1C2CCC2(C)CC(O)CC12 (centres undefined)	11%	98% (active)	97.7% (active)	3%	67%	97.5% (active)	22%	99% (active)	54%	-18%	82% (active)	98.6% (active)	-4%	-3%	98.1% (active)	14%	99% (active)	98.6% (active)
O=C(Oc1c([N+](=O)[O-])cc(-c2ccc([N+](=O)[O-])cc2)cc1[N+](=O)[O-])c1ccccc1	32%	56%	74.7% (active)	86% (active)	89% (active)	78.1% (active)	80% (active)	87% (active)	82.5% (active)	34%	76% (active)	79.3% (active)	49%	74% (active)	74.3% (active)	82% (active)	83% (active)	82.7% (active)
Cc1ccc(C(C)(C)c2ccc(C(=O)O)cc2)cc1	-4%	-14%	25.1%	3%	4%	10.2%	-3%	0%	42.5%	1%	-10%	-12.7%	-6%	-8%	-2.5%	1%	-7%	8.9%
O=C1/C(=C\c2ccc([N+](=O)[O-])o2)Oc2cc(O)ccc21	97% (active)	96% (active)	95.2% (active)	97% (active)	97% (active)	91.8% (active)	96% (active)	96% (active)	95.7% (active)	98% (active)	98% (active)	93.6% (active)	75% (active)	90% (active)	41.5%	97% (active)	98% (active)	95.7% (active)
O=C(O)CCn1c2ccccc2c2ccccc21	6%	45%	24.6%	-13%	52%	36.4%	-1%	68%	40.5%	-10%	42%	15.1%	-6%	61%	55.5%	-4%	49%	66%
CCC(=O)/C(=C\c1ccccc1)C(=O)C(C)CN(C)C (centres undefined)	9%	23%	7%	13%	16%	17.6%	12%	16%	26.6%	20%	25%	25.8%	10%	15%	33.8%	16%	24%	51.8%
NC(Cc1ccc(O)cc1O)C(=O)O (centres undefined)	0%	2%	7.7%	0%	-1%	31%	-1%	-4%	-7%	2%	-2%	74.9% (active)	5%	-4%	3.55%	-1%	-1%	16.4%
